Test results taken from PubChem BioAssay (NCI).
Compounds without any hit were thinned out: in the full panel of roughly 83,000, 20% have a hit.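 Results are percent growth after 48 hours of single-concentration exposure. 100 means growth as in untreated cells, lower positive values show inhibition; negative values down to -100 show cell death.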 A number with no mark means an inactive call. The source made the active and inactive calls. Rule for the calls: active = growth percent below 10; inactive = the rest.

tested on: NCI-H322M lung; assay: NCI-60 one-dose screen, 48 h (100 = growth as untreated, 0 = no growth, -100 = all killed); settings: 10 µM unless noted

Compound | growth
O=C(Nc1ccc(I)cc1F)c1cc(I)ccc1O | -3.09% (active)
CCOc1cccc(NC2=C(Br)C(=O)C(C)=C(C)C2=O)c1 | 96.2%
Cc1nc(S(=O)(=O)c2ccccc2)c(S(=O)(=O)Cc2ccc([N+](=O)[O-])cc2)o1 | 100%
Nc1nc(Cl)cc(=O)n1Cc1ccccc1 | 89.6%
Oc1ccc(C#CCOc2ccccc2)cc1CNCCN(Cc1ccccn1)Cc1ccccn1 | 13.6%
c1ccc(Nc2cc(-c3cccnc3)[nH]n2)cc1 | 95.5%
CNCCCNc1nc2ccccc2c2c(=O)c3cc(OC)ccc3sc12 | 85.7%
Cc1nc2ccccc2n1CC1C(=O)NC(=O)NC1=O | 95.5%
COc1ccc(OC)c(/C=C/C(=O)N/N=C/c2ccc(Cl)cc2)c1 | 41.3%
Cc1ccc(S(=O)(=O)Oc2ccc(NC(=O)c3ccc(Cl)cc3)cc2)cc1 | 91%
Nc1nn(C(=O)Nc2ccc(Cc3ccccc3)cc2)c2ccc(Cl)cc12 | 65.9%
CC(=O)CC[C@H]1C(=O)N[C@@H](C(C)C)C(=O)N[C@@H](Cc2cc(O)cc(F)c2)C(=O)N2CCC[C@H](N2)C(=O)O[C@H](/C(C)=C/C=C/C(=O)OC(C)(C)C)C/C=C/C=C/[C@H](O)[C@H](C)[C@H]1O | 69.2%
Cn1cc(-c2cc3ncnc(Nc4ccc(CC(=O)Nc5cc(C(C)(C)C)nn5C)cc4)c3s2)cn1 | 46.4%
Oc1c(I)cc(I)cc1CNCCCN(Cc1ccccn1)Cc1ccccn1 | -75.3% (active)
COc1ccc(/C=C2\Oc3cc(OCCN4CCC(Cc5ccccc5)CC4)ccc3C2=O)cc1OC | 96.2%
CC[C@H](C)C(=O)O[C@H]1CCC=C2C=C[C@H](C)[C@H](CC[C@@H]3CC=CC(=O)O3)[C@H]21 | 95.9%
Cc1cccc2c(=O)c3c(sc12)c(NCc1ccccc1)nc1ccccc13 | 89.9%
COc1cc(C2CC(c3ccc(N(C)C)cc3)=NN2C(C)=O)cc(OC)c1OC (centres undefined) | 44.2%
CCCCCCNC(=O)Oc1ccc(/C(=C(\C)c2ccc(Cl)cc2)c2ccc(OCCCN(C)C)cc2)cc1 | 81.7%
N[C@@H](Cc1ccccc1)[C@@H](O)C(=O)NCc1ccc(F)cc1 | 104%
COC(=O)/C=C1\S/C(=N\Nc2ccc([N+](=O)[O-])cc2[N+](=O)[O-])N(C2CCCCC2)C1=O | 99.3%
O=C(O)c1cn(C2CC2)c2cc(N3CCN(C(=O)Nc4nc(-c5ccccc5)cs4)CC3)c(F)cc2c1=O | 31.4%

tested on: HOP-62 NSCLC; assay: as above; settings: 10 µM unless noted

Compound | growth
O=c1ccc(N=Nc2ccccc2)ccc1Cl | 93.9%
CCCCCCn1c(-c2ccc(C(=O)O/N=C(\N)c3ccc(OC)cc3)cc2)nc(-c2ccccc2)c1-c1ccccc1 | 26.4%
COc1ccc(C(=O)C[C@]2(O)C(=O)Nc3c(Cl)ccc(Cl)c32)cc1 | 40.4%
CCCCOc1nc2c(C)cccc2cc1-c1cc(-c2ccc(Cl)cc2)nc(-c2ccc(Cl)cc2)c1 | 103%
CSc1ncccc1C(=O)OCC(=O)Nc1oc(C)c2c(C)n[nH]c(=O)c12 | 105%
O=C(Oc1cccc2ccccc12)Oc1cccc2ccccc12 | 96.1%
COC(=O)[C@H](C)NC(=O)NC(=O)NC(=O)CI | 98.4%
C[C@H](C(=O)Nc1ccc(S(N)(=O)=O)cc1)S(=O)(=O)c1ccccc1 | 87.6%
c1ccc2c(c1)Nc1ccncc1S2 | 98.2%
COc1ccc(C2CC(c3ccc(Nc4ccnc5cc(Cl)ccc45)cc3)=NN2C=O)cc1 (centres undefined) | 90.7%
O=C(CS(=O)c1oc(-c2cccs2)nc1S(=O)(=O)c1ccc(Br)cc1)c1ccccc1 (centres undefined) | 84.6%
O=C(N=c1oc2ccccc2cc1-c1cc2ccccc2[nH]1)Nc1ccc(Cl)cc1 | 83.3%
CCc1cccc2c3c(sc12)C(c1ccc(F)cc1)C(C#N)=C(N)O3 (centres undefined) | 48.7%
C/C(=C\C(=O)c1ccc(Cl)cc1)c1ccc(Cl)cc1 | 88.1%
COc1cc(/C=C/c2ccccc2)cc(OC)c1 | 108%
O=C(Nc1ccc(I)cc1F)c1cc(I)ccc1O | 16.8%
CCOc1cccc(NC2=C(Br)C(=O)C(C)=C(C)C2=O)c1 | 83.6%
Cc1nc(S(=O)(=O)c2ccccc2)c(S(=O)(=O)Cc2ccc([N+](=O)[O-])cc2)o1 | 88.4%
Nc1nc(Cl)cc(=O)n1Cc1ccccc1 | 97.8%

Compound | growth
Oc1ccc(C#CCOc2ccccc2)cc1CNCCN(Cc1ccccn1)Cc1ccccn1 | 13.3%
c1ccc(Nc2cc(-c3cccnc3)[nH]n2)cc1 | 84%
CNCCCNc1nc2ccccc2c2c(=O)c3cc(OC)ccc3sc12 | 80.2%
Cc1nc2ccccc2n1CC1C(=O)NC(=O)NC1=O | 105%
COc1ccc(OC)c(/C=C/C(=O)N/N=C/c2ccc(Cl)cc2)c1 | 37.9%
Cc1ccc(S(=O)(=O)Oc2ccc(NC(=O)c3ccc(Cl)cc3)cc2)cc1 | 91.1%
Nc1nn(C(=O)Nc2ccc(Cc3ccccc3)cc2)c2ccc(Cl)cc12 | 67.8%
CC(=O)CC[C@H]1C(=O)N[C@@H](C(C)C)C(=O)N[C@@H](Cc2cc(O)cc(F)c2)C(=O)N2CCC[C@H](N2)C(=O)O[C@H](/C(C)=C/C=C/C(=O)OC(C)(C)C)C/C=C/C=C/[C@H](O)[C@H](C)[C@H]1O | 44.9%
Cn1cc(-c2cc3ncnc(Nc4ccc(CC(=O)Nc5cc(C(C)(C)C)nn5C)cc4)c3s2)cn1 | 71%
Oc1c(I)cc(I)cc1CNCCCN(Cc1ccccn1)Cc1ccccn1 | -52.7% (active)
COc1ccc(/C=C2\Oc3cc(OCCN4CCC(Cc5ccccc5)CC4)ccc3C2=O)cc1OC | 78.6%
CC[C@H](C)C(=O)O[C@H]1CCC=C2C=C[C@H](C)[C@H](CC[C@@H]3CC=CC(=O)O3)[C@H]21 | 99.6%
Cc1cccc2c(=O)c3c(sc12)c(NCc1ccccc1)nc1ccccc13 | 87.5%
COc1cc(C2CC(c3ccc(N(C)C)cc3)=NN2C(C)=O)cc(OC)c1OC (centres undefined) | 47.8%
CCCCCCNC(=O)Oc1ccc(/C(=C(\C)c2ccc(Cl)cc2)c2ccc(OCCCN(C)C)cc2)cc1 | 97%
N[C@@H](Cc1ccccc1)[C@@H](O)C(=O)NCc1ccc(F)cc1 | 119%
COC(=O)/C=C1\S/C(=N\Nc2ccc([N+](=O)[O-])cc2[N+](=O)[O-])N(C2CCCCC2)C1=O | 86.8%
O=C(O)c1cn(C2CC2)c2cc(N3CCN(C(=O)Nc4nc(-c5ccccc5)cs4)CC3)c(F)cc2c1=O | 26%
